# From PubChem BioAssay (NCI)
# Several values for one entry are separate records, joined by “and”; a condition that tells them apart may be missing. Identical values can stand only once. About 83,000 compounds went through this panel and 20% of them were active in at least one assay; those are over-represented in the sample as a whole.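 Results are percent growth after 48 hours of single-concentration exposure. 100 means growth as in untreated cells, lower positive values show inhibition; negative values down to -100 show cell death.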 Activity calls are given as the source filed them. The calls were made as follows: active = growth percent below 10; inactive = the rest.
# How the values were obtained:
# Assay in all cases: NCI-60 one-dose screen, 48 h (100 = growth as untreated, 0 = no growth, -100 = all killed)
# Details in all cases: 10 µM unless noted
# SR leukemia = system: SR leukemia
# RPMI-8226 leukemia = system: RPMI-8226 leukemia
# OVCAR-8 ovarian = system: OVCAR-8 ovarian
# OVCAR-5 ovarian = system: OVCAR-5 ovarian
# OVCAR-4 ovarian = system: OVCAR-4 ovarian
# SK-OV-3 ovarian = system: SK-OV-3 ovarian
# IGROV1 ovarian = system: IGROV1 ovarian
# OVCAR-3 ovarian = system: OVCAR-3 ovarian
# HS 578T breast = system: HS 578T breast
# NCI/ADR-RES ovarian = system: NCI/ADR-RES ovarian
# T-47D breast = system: T-47D breast
# BT-549 breast = system: BT-549 breast
# MDA-MB-435 melanoma = system: MDA-MB-435 melanoma
# MCF7 breast = system: MCF7 breast
# HCT-116 colon = system: HCT-116 colon
# HCC-2998 colon = system: HCC-2998 colon
# KM12 colon = system: KM12 colon
# SW-620 colon = system: SW-620 colon
SMILES,growth (SR leukemia),growth (RPMI-8226 leukemia),growth (OVCAR-8 ovarian),growth (OVCAR-5 ovarian),growth (OVCAR-4 ovarian),growth (SK-OV-3 ovarian),growth (IGROV1 ovarian),growth (OVCAR-3 ovarian),growth (HS 578T breast),growth (NCI/ADR-RES ovarian),growth (T-47D breast),growth (BT-549 breast),growth (MDA-MB-435 melanoma),growth (MCF7 breast),growth (HCT-116 colon),growth (HCC-2998 colon),growth (KM12 colon),growth (SW-620 colon)
CCN1CCN(CC(=O)Nc2nc3ccc(NCc4ccc(C)cc4)cc3s2)CC1,7.22% (active),48.8% (inactive),85.9% (inactive),80.5% (inactive),75% (inactive),91.5% (inactive),91.4% (inactive),70.3% (inactive),84.9% (inactive),81.8% (inactive),50.7% (inactive),88% (inactive),-41.8% (active),35.6% (inactive),13% (inactive),80.9% (inactive),73% (inactive),–
COc1ccc(Cn2cc(C(=O)Nc3cccnc3Nc3ccccc3)nn2)cc1,94.9% (inactive),96.3% (inactive),101% (inactive),107% (inactive),95% (inactive),112% (inactive),102% (inactive),118% (inactive),94.1% (inactive),89.8% (inactive),91.7% (inactive),86.9% (inactive),–,91% (inactive),103% (inactive),88.5% (inactive),97.8% (inactive),112% (inactive)
COc1ccc(-c2cc3cnc4ccccc4c3oc2=O)cc1,74.6% (inactive),102% (inactive),105% (inactive),101% (inactive),103% (inactive),93.9% (inactive),106% (inactive),106% (inactive),100% (inactive),102% (inactive),87.1% (inactive),101% (inactive),98.6% (inactive),86.9% (inactive),93.3% (inactive),89.2% (inactive),103% (inactive),–
Cn1cc(-c2csc(-c3c[nH]c4ccc(F)cc34)n2)c2cnccc21,-36% (active),-35.5% (active),-1.04% (active),-12.5% (active),10.9% (inactive),103% (inactive),-37.1% (active),-73.2% (active),-38.1% (active),11.5% (inactive),-65% (active),76.6% (inactive),–,-25.1% (active),-89.9% (active),-54.9% (active),-11.8% (active),-86.7% (active)
CCCCCCCCCCCCCCCC(=O)O[C@@H]1[C@@H](O)[C@@H](O)C([C@H](NC(=O)[C@@H]2C[C@@H](CCC)CN2C)[C@H](C)Cl)O[C@@H]1SC (stereo partly drawn),98.5% (inactive),90.9% (inactive),103% (inactive),97.1% (inactive),105% (inactive),98.2% (inactive),101% (inactive),109% (inactive),122% (inactive),112% (inactive),96.1% (inactive),99.4% (inactive),–,102% (inactive),103% (inactive),115% (inactive),–,114% (inactive)
CC[C@]1(O)CC2CN(CCc3c([nH]c4ccccc34)C(C(=O)OC)(c3cc4c(cc3OC)N(C=O)[C@H]3[C@@](O)(C(=O)OC)[C@H](OC(C)=O)[C@]5(CC)[C@@H]6C[C@@H]6CN6CC[C@]43[C@@H]65)C2)C1 (stereo partly drawn),12.7% (inactive),23.4% (inactive),10.3% (inactive),29.6% (inactive),45.5% (inactive),-17.7% (active),8.34% (active),-53.6% (active),-2.32% (active),-6.57% (active),72.1% (inactive),-2.67% (active),–,12.1% (inactive),-17.5% (active),12.2% (inactive),-17.5% (active),23.1% (inactive)
CC(C)(C)c1cc(NC(=O)Nc2ccc(-c3cn4c(n3)sc3cc(OCCN5CCOCC5)ccc34)cc2)no1,9.24% (active) and 1.25% (active),-11% (active) and 22.8% (inactive),13.2% (inactive) and -9.65% (active),56% (inactive) and 60.8% (inactive),59.3% (inactive) and 3.54% (active),45.4% (inactive) and 27.9% (inactive),48.3% (inactive) and 37.5% (inactive),-43.2% (active) and 38.5% (inactive),-2.54% (active),51.5% (inactive) and 23.2% (inactive),-33% (active) and -23.2% (active),4.32% (active) and 9.08% (active),65.1% (inactive) and 31.5% (inactive),9.99% (active) and 22.3% (inactive),8.69% (active) and 14.3% (inactive),39.1% (inactive) and 56.4% (inactive),13.7% (inactive) and 9.16% (active),–
